For this experiment, the target named is ARL4D. In words: pooled miR-30 sensor sort-seq; sequence = guide strand. As to conditions: shRNA.
For the sequence ATTCGGTGCAACTCCACCTTGG, the sensor-assay potency score (higher = more potent) was -0.512.

Sequence TTGCACATGAGTGAGAGTGGCG displayed a sensor-assay potency score (higher = more potent) of -0.774.

TCCTCTTGAGGATCATCTCATA came in with a sensor-assay potency score (higher = more potent) of -1.96.

In the case of ACAAACACTAGACCGTCTGTCC, the sensor-assay potency score (higher = more potent) was -0.415.

In the case of AAGAGCGCCACAGTGGTCGCAG, the sensor-assay potency score (higher = more potent) is -0.161.

In turn, TTGGAAGGTGATGCCACGCGAT showed a sensor-assay potency score (higher = more potent) of -0.67.

As for TTTGGTGGGGACACTCTGGACA, the sensor-assay potency score (higher = more potent) is -0.71.

In turn, AACTCCTTGAACTTGAGGCGGT had a sensor-assay potency score (higher = more potent) of -0.138.

As to TTCGGTGCAACTCCACCTTGGC, the sensor-assay potency score (higher = more potent) turned out to be 0.0163.

In turn, TCCACCACAAACACTAGACCGT gave a sensor-assay potency score (higher = more potent) of -0.55.

In turn, TGATTCGGTGCAACTCCACCTT yielded a sensor-assay potency score (higher = more potent) of 0.0703.

As for TTCTCGGTGTTGAAGCCTTTGG, the sensor-assay potency score (higher = more potent) was -1.06.

In turn, AGACCGTCCACAGCGCTGCAGC had a sensor-assay potency score (higher = more potent) of -1.79.

Turning to TAGACCGTCTGTCCGGCGGGTA, the sensor-assay potency score (higher = more potent) was -1.34.

The sequence AAACTCCTTGAACTTGAGGCGG returned a sensor-assay potency score (higher = more potent) of -0.934.
Note: reference of the scale not given here.
